Several values for one entry are separate records, joined by “and”; a condition that tells them apart may be missing. Equal entries are not always repeated. The panel holds about 83,000 compounds, 20% with a hit somewhere; the sample as a whole holds those more often.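 Activity criterion: percent growth below 10, measured after cells in 96-well plates were exposed to a single compound concentration for 48 hours.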 Activity calls are given as the source filed them.
How the values were obtained:
Assay in all cases: NCI-60 one-dose screen, 48 h (100 = growth as untreated, 0 = no growth, -100 = all killed)
T-47D breast = conditions: 10 µM unless noted
BT-549 breast = conditions: 10 µM unless noted
MCF7 breast = conditions: 10 µM
HCT-116 colon = conditions: 10 µM unless noted
HCC-2998 colon = conditions: 10 µM unless noted
KM12 colon = conditions: 10 µM unless noted
SW-620 colon = conditions: 10 µM unless noted

Measured: growth

Oc1c(Cl)c2ccccc2c2ccccc12
inactive: T-47D breast 122% | BT-549 breast 95.8% | MCF7 breast 98.8% | HCT-116 colon 101% | HCC-2998 colon 117% | KM12 colon 107%

Cc1cc2nc(CS)[nH]c2cc1C
inactive: T-47D breast 74.3% | SW-620 colon 84.7% | MCF7 breast 82.9% | HCT-116 colon 58.1% | HCC-2998 colon 102% | KM12 colon 88%

Cc1ccc2c(ccc3c[n+]4c5ccccc5ccc4n32)c1
active: T-47D breast -24.7% | BT-549 breast -2.45% | SW-620 colon 7.65% | MCF7 breast 0.326% | HCT-116 colon 7.17% | HCC-2998 colon -34.9% | KM12 colon -8.63%

O=C(Oc1cccc2cccnc12)c1ccccc1
inactive: T-47D breast 38.6% and 95.2% | BT-549 breast 101% and 107% | SW-620 colon 49.7% and 104% | MCF7 breast 55.1% and 102% | HCT-116 colon 32.8% and 102% | HCC-2998 colon 108% and 104% | KM12 colon 101% and 104%

O=C1C=CC(=O)N1C1c2ccccc2-c2ccccc21
inactive: T-47D breast 73.6% | SW-620 colon 14.7% | MCF7 breast 85.8% | HCT-116 colon 97.9% | HCC-2998 colon 114% | KM12 colon 107%

N#CSCc1ccc(CSC#N)c(Cl)c1
inactive: T-47D breast 68.4% | BT-549 breast 56.5% | SW-620 colon 25.4% | MCF7 breast 22.7% | HCT-116 colon 43.6% | HCC-2998 colon 102% | KM12 colon 69.3%

Oc1ccc(/C=N/NC(=S)Nc2ccccc2)nc1
inactive: T-47D breast 12.6% | BT-549 breast 44.8% | MCF7 breast 16.4% | HCT-116 colon 21% | KM12 colon 11.3%
active: HCC-2998 colon 5.05%

CCCCCCCCCCCCCCNCc1ccccc1
inactive: T-47D breast 72.9% | BT-549 breast 96.6% | MCF7 breast 51.2% | HCT-116 colon 86.8% | HCC-2998 colon 16.1% | KM12 colon 62.5%

Cc1cc(N)c2ccccc2[n+]1CCCCCCCCCC[n+]1c(C)cc(N)c2ccccc21
inactive: SW-620 colon 11.6% and 18.1%
11.9% (inactive) and -3.39% (active): MCF7 breast
active: T-47D breast 5.34% and -12.1% | BT-549 breast -29% and -15.7% | HCT-116 colon 4.6% and 3.4% | KM12 colon -48.4% and 6.86%

Source: PubChem BioAssay (NCI)
